CHO-K1 Ca antag: counter-screen for M1 antagonists: effect in parental CHO-K1 cells; ATP-induced calcium, Fluo-8 fluorescence; inhibition, % at 3 µM; 360,000 tested, 0.6% active;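 active = inhibition above a per-plate cutoff, the plate's mean sample inhibition plus 3 SD, cut at about 24% in these data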;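 also: 0% = DMSO plus EC80 ATP and 100% = DMSO alone without ATP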
M1 PAM parental: counter-screen for M1 PAMs: effect in parental CHO-K1 cells | AID 602247 | activation, % at 3 µM | 360,000 tested, 0.02% active | ATP EC20, Fluo-8 calcium fluorescence; 0% at ATP EC20, 100% at ATP max;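 active = activation above the run cutoff, the mean activation of all test compounds plus 3 SD, cut at about 40% in these data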;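 also: peak over basal fluorescence ratio in a 140 s read after ATP addition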
M1 antag: human CHRM1 antagonism | P11229 | AID 588852 | CHO-K1 hM1, Fluo-8 calcium fluorescence, ACh EC80 antagonist | 360,000 tested, 1.3% active | inhibition, % at 3 µM;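 active = percent inhibition above its own plate's cutoff, namely the mean of that plate's compound wells plus 3 SD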;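 also: peak over basal fluorescence ratio during 140 s after agonist addition; 0% = ACh EC80 plus DMSO and 100% = DMSO alone without agonist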
Target sequence (P11229 whole entry, looked up): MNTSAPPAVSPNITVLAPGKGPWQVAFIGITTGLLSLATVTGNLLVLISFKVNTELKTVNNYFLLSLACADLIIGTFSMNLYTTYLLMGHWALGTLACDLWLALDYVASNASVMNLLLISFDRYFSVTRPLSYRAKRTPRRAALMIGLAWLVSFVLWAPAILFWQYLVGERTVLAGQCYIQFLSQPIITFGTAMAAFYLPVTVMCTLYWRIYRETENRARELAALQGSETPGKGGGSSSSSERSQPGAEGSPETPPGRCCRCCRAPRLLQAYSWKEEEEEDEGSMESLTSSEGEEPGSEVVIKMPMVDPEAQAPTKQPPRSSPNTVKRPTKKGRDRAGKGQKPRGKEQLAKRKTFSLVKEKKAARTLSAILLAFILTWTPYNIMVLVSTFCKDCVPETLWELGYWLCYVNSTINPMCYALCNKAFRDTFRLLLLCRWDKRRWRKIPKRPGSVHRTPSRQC
M1 PAM: positive allosteric modulators of human M1 muscarinic receptor | P11229 | AID 588819 | 360,000 tested, 0.088% active | CHO-K1 hM1, Fluo-8 calcium fluorescence, ACh EC20; 0% = ACh EC20, 100% = maximal ACh | activation, % at 3 µM; in the data active = activation above about 19%, passing the limit was not always enough
CHRM1 agonist: agonists of human M1 muscarinic receptor; CHO-K1 hM1, Fluo-8 calcium fluorescence, agonist mode; 0% DMSO, 100% acetylcholine EC100; activation, % at 3 µM; 360,000 tested, 0.33% active; AID 588814;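 active = activation above the run's mean compound activation plus 3 SD, cut at about 16% in these data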;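 also: peak over basal fluorescence ratio within a 140 s kinetic read after compound addition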
CHO-K1 Ca ag: counter-screen for M1 agonists: effect in parental CHO-K1 cells | activation, % at 3 µM | AID 602248 | Fluo-8 calcium fluorescence; scaled to maximal ATP response, vehicle zero | 360,000 tested, 0.48% active; in the data active = activation above about 15%;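 also: untransfected CHO-K1 host cells lacking M1 receptor as counterscreen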
* = called active by the depositor. Most compounds without a hit are left out; they make up all but 2.3% or so of the library.

SMILES	CHO-K1 Ca antag	M1 PAM parental	M1 antag	M1 PAM	CHRM1 agonist	CHO-K1 Ca ag
CCOC(=O)N1CCN(C2OC(=O)c3ccccc32)CC1 (stereo not drawn)	-3	-1	-19	2	25*	0
COc1cccc(/C=N/NC(=O)c2cc(-c3ccccn3)nc3ccccc23)c1O	-16	4	37*	-11	-5	4
COc1cc(-c2nc3ccccn3c2NCC2CCCO2)ccc1O (stereo not drawn)	-2	14	24*	-13	2	5
Clc1ncccc1OCc1ccccc1	-16	15	-8	5	-3	2
O=C(CN1C(=O)CSc2ccc(S(=O)(=O)N3CCOCC3)cc21)NCCCN1CCOCC1	-1	-8	-1	4	-3	0
CCOc1cc(C2C(C(=O)c3ccco3)=C(O)C(=O)N2CC2CCCO2)ccc1O (stereo not drawn)	-9	10	-8	12	-4	1
CCCNC(=O)c1ccc(N2CCC3(CC2)CC(c2ccccc2)=NO3)c(NC(=O)c2ccccc2)c1	-3	9	32*	-22	-8	2
CCC1CCCCN1CCCNC(=O)Cn1nc(C)n2nc(-c3ccccc3)cc2c1=O (stereo not drawn)	-15	4	-13	2	-14	0
Cc1ccc(/C=N/Nc2nc(C)cc(C)n2)cc1	-5	4	-15	17	-2	0
O=C(NC1CC1)C1CC(=O)N(c2cccc(Cl)c2)C1 (stereo not drawn)	8	-15	-15	7	-3	1
CCN1/C(=C/c2ccc3cc(C)cc(C)c3[n+]2CC)Sc2cc(C)ccc21	40*	-11	55*	-13	18*	21*
CC(C)(C)c1csc(NC(=O)C2=COCCO2)n1	-9	-20	40*	-15	-6	0
Cc1cccc(OC(=O)NCCOC(=O)N(O)c2ccc(Cl)cc2)c1	24*	-5	21	-8	4	8
COc1cc(NC(=O)C2(C)CCCN2C)cc(OC)c1OC (stereo not drawn)	28*	-14	-14	8	-1	0
Cc1ccccc1/C=C/C(=O)NCC(=O)N1CCC(N(C)C2CCCCC2C)CC1 (stereo not drawn)	6	-13	27*	-24	-10	0
COc1ccccc1NC(=O)COC(=O)CCC(=O)c1cccs1	-12	3	-6	5	-3	2
CCCN(C(=O)c1cccc(S(=O)(=O)N2CCN(C)CC2)c1)c1c(N)n(Cc2ccccc2)c(=O)[nH]c1=O	12	-13	12	-2	-3	0
CC12CCC(=O)N1C(C(=O)Nc1cc(Cl)ccc1N1CCOCC1)CS2 (stereo not drawn)	0	-5	-4	7	-4	2
CN(Cc1ccccc1)C(=O)CN1C(=O)COc2ccc(S(=O)(=O)N3CCCC3)cc21	-13	14	-4	4	-5	0
CN1CCN(S(=O)(=O)c2ccc3c(c2)C(C)(C)C(=O)N3C)CC1	25*	-5	6	-1	-1	0
CCOC(=O)C1=C(C)N(C)C(C)=C(C(=O)OCC)C1c1ccc(C(=O)OC)cc1	-25	8	53*	-22	-4	-1
COc1cccc(CN2CCN(C(=O)c3cccc(OC)c3)CC2)c1	-5	8	-14	13	-6	1
COc1ccc(Br)c(C(=O)Nc2cccc(Cl)c2Cl)c1	31*	-14	12	-9	-8	0
Cc1ccc2nc(SCC(=O)Nc3cccc([N+](=O)[O-])c3)[nH]c2c1	-1	11	5	1	-5	16*
CCCCCCC#Cc1cncc(C(=O)NNC(=O)Nc2cc(Cl)cc(Cl)c2)c1	-2	-11	-5	4	-3	0
COc1cccc(C(NC(C)=O)c2nc(-c3ccc(C)c(C)c3)cs2)c1 (stereo not drawn)	26*	-17	-2	4	-1	0
CC(C)CC1C(=O)N(Cc2cn(CCC3OCCO3)nn2)CCS(=O)(=O)N1Cc1ccc(-c2cccc(N(C)C)c2)cc1 (stereo not drawn)	5	5	6	-1	-2	1

Screening results deposited in PubChem BioAssay by The Scripps Research Institute Molecular Screening Center.
